# Bioassay records: PubChem BioAssay, The Scripps Research Institute Molecular Screening Center
# hcDAF-12 act: activators of H. contortus DAF-12 nuclear receptor | activation, % at 6.8 µM | HEK293 hcDAF-12 lit1-tk-luc reporter, luminescence; 0% DMSO, 100% Δ7-dafachronic acid | 370,000 compounds, 1.4% hits | AID 652067;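 active = activation above the mean of all tested compounds plus 3 SD, cut at about 5.5% in these data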
# DAX1 inh-1: NR0B1 (DAX1) inhibition | inhibition, % at 6.75 µM | P51843 | 340,000 compounds, 0.99% hits | HEK293 Gal4-DAX1 luciferase reporter, luminescence;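 active = inhibition above the mean over all tested compounds plus 3 SD, cut at about 4.2% in these data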;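 note: inhibition shows as a rise in luminescence from relieved DAX1 repression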
# Target sequence (P51843 207-470 limits assumed): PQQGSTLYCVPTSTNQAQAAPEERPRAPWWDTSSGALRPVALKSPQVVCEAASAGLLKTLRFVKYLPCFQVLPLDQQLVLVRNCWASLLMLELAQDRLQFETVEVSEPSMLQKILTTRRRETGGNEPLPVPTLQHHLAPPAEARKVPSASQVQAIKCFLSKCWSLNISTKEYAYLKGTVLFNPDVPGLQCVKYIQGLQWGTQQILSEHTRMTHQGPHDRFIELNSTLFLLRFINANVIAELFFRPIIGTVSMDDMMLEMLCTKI
# hgDAF12 agonist: activates the H. glycines DAF-12 receptor ligand-binding domain; HEK293 GAL4-hgDAF12 UAS-luciferase reporter, agonist luminescence; normalized to butyrate control; activation, % at 6.8 µM; 370,000 compounds, 1.8% hits; AID 687014;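 active = activation above a cutoff set at the mean of all screened compounds plus 3 SD, cut at about 10% in these data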
# ssDAF12 agonist: activators of S. stercoralis DAF-12 nuclear receptor | activation, % at 6.8 µM | HEK293 ssDAF-12/GRIP1 lit1-tk-luc reporter, luminescence; % of 3 µM dafachronic acid response | 370,000 compounds, 1% hits;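 active = activation above the mean over all tested compounds plus 3 SD, cut at about 0.9% in these data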
# DAX1 inh-2: inhibitors of DAX1 repression of SF-1 activated StAR promoter | HEK293T StAR-luciferase reporter, SF-1/DAX-1 repression relief | inhibition, % at 6.8 µM | 370,000 compounds, 1.1% hits;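 active = inhibition above the mean over all tested compounds plus 3 SD, cut at about 3.6% in these data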;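 note: higher inhibition means more luminescence from relief of DAX-1 repression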
# AHR act: activates the human aryl hydrocarbon receptor. P35869. AHR-responsive luciferase reporter cells, luminescence. activation, % at 5 µM. 320,000 compounds, 2.5% hits. AID 2796; in the data active = activation above about 47%
# Numbers stand for hits; n = inactive; x = no result given. The list is not random: actives were taken first. Their share in the collection is about 5.7%.
SMILES,hcDAF-12 act,DAX1 inh-1,hgDAF12 agonist,ssDAF12 agonist,DAX1 inh-2,AHR act
Cc1n(CC(=O)c2ccc(F)cc2)c2ccccc2[n+]1C,n,n,n,n,n,n
O=[N+]([O-])c1ccc(N/N=C\c2cccnc2)nc1,n,n,n,n,n,n
CCCCNC(=O)Cn1cnc([N+](=O)[O-])n1,n,4.8,n,n,n,n
COc1ccccc1C1CC(c2ccc(F)cc2)Nc2ncnn21 (configuration not stated),n,n,n,n,n,n
COc1cccc(C(=O)/C=C/Nc2cc(C)ccc2O)c1,n,n,n,n,n,n
O=C(O)CC1COc2ccccc2N1C(=O)c1ccccc1Cl (configuration not stated),n,n,n,1.5,n,n
O=C(Nc1c(F)c(F)c(F)c(F)c1F)OC[C@@H]1CSCCS(=O)(=O)N1,n,x,n,n,3.6,x
COc1cc(Br)cc2cc(C(=O)N3CCN(C(=O)c4ccco4)CC3)c(=O)oc12,n,n,n,n,n,n
Cn1c(=O)cc(N2CCOCC2)[nH]c1=O,n,n,n,n,n,n
CCCCCCNc1nc(Cl)nc(NC(C)(C)CO)n1,n,5.3,n,n,n,n
CC(C)=CCc1c(O)cc2c(c1O)C(=O)CC(c1ccccc1)O2 (configuration not stated),n,n,n,n,n,51
COC(=O)c1ccccc1NC(=O)c1ccc(-c2ccc(Br)cc2)o1,n,n,n,n,n,n
COCc1nnc(NS(=O)(=O)c2ccc(C)cc2)s1,n,4.4,n,n,n,n
CCCN(CCC)C(=O)c1cc(-c2ccc3c(c2)OCO3)nc2ccccc12,x,n,x,x,x,66
Cc1ccc(OCc2nnc(N)s2)cc1,n,n,11,n,n,n
CCOc1ccc(NC(=O)c2cc(-c3ccc(Cl)cc3)nc3ccccc23)cc1,n,x,n,n,n,x
CC(=O)C1=C(C)N(CC2CC2)C(=O)N[C@H]1c1cccs1,x,n,x,x,x,n
O=[N+]([O-])c1cccc(CSc2nc3ccccc3[nH]2)c1,n,n,n,n,n,n
COc1cc(NC(=O)c2cc(-c3ccc4c(c3)OCO4)on2)cc(OC)c1OC,n,n,n,n,n,n
Cc1ccc(C)c(N2CCN(C(=O)c3ccc4c(=O)n5c(nc4c3)CCCCC5)CC2)c1,n,n,n,n,n,n
CC(Nc1nc(-c2ccc(F)cc2)cs1)c1nc2cc(Cl)c(Cl)cc2n1CCCO (configuration not stated),n,n,n,n,n,72
COC(=O)c1sccc1-n1cc(C#N)c(=O)n(C)c1=O,n,n,n,n,n,n
Cc1ccc(-n2c(C)c3c(C)nnc(C)c3c2C)cc1C,n,n,n,n,n,n
O=c1c2ccccc2nc(SCCN2CCOCC2)n1CCc1ccccc1,n,n,n,n,n,52
Cc1ccc(S(=O)(=O)N2CCN(C(=O)Cn3c(=O)oc4ccccc43)CC2)cc1,n,n,n,1.0,n,n
SMILES,hcDAF-12 act,DAX1 inh-1,hgDAF12 agonist,ssDAF12 agonist,DAX1 inh-2,AHR act
CC1CCc2nn(CC(=O)Nc3c(F)cc(F)cc3Br)cc2C1 (configuration not stated),n,n,n,n,n,n
COc1cc2c(cc1NC(=O)C(C)OC(=O)c1ccc(S(=O)(=O)Nc3ccccc3Cl)cc1)oc1ccccc12 (configuration not stated),5.8,n,n,n,n,78.2
COc1ccc(-c2nc(-c3cccc(C)c3)[nH]c(=O)c2C#N)cc1,n,n,n,n,n,n
Oc1ccc2ccccc2c1CNc1ccc2ccccc2c1,n,n,n,n,n,x
Cc1cc(C(=O)CSc2nnc(C3CC3)n2C2CC2)c(C)n1C(C)C,n,n,n,n,n,n
O=C(c1ccc(COc2ccc3c(c2)CCC3)o1)N1CCN(c2ccccc2)CC1,n,n,n,n,n,n
CC(C)(C)N=C1NN=C(c2ccc(Cl)cc2)CS1,n,n,n,n,n,n
Cc1nc(C(=O)NNC(=O)c2ccccc2)c(C(F)(F)F)o1,n,4.3,n,n,n,n
COc1ccc(NC(=O)C(=O)NCc2ccncc2)c(OC)c1,n,n,n,n,n,n
O=C(Nc1cccc(C(=O)Nc2ccccc2F)c1)c1ccccc1,n,n,n,n,n,n
CC(=O)Nc1ccc(S(=O)(=O)N[C@@H](C)C(=O)OCC(=O)c2ccc(Br)s2)cc1,n,8.1,n,n,n,x
Cc1cc(O)c(C(=O)/C=C/c2cccc([N+](=O)[O-])c2)c(=O)o1,n,n,n,n,n,n
CSc1ccccc1C(=O)Nc1nc2ccccc2[nH]1,n,n,n,n,3.8,68
NC(=O)CCn1cnc2ccccc21,n,4.3,n,n,n,n
CCCCN(C)C(=O)c1cn(C)c2ccc(S(=O)(=O)N3CCC(C)CC3)cc2c1=O,x,n,x,x,x,n
c1ccc(Nc2nc(-c3ccncc3)nc3ccccc23)cc1,n,n,n,n,n,n
CCOC(=O)CNC(=O)c1cc(OC)cc(OC)c1,n,n,n,n,n,n
COc1cc(CCCN2CCNC[C@@H]2Cc2ccc(O)cc2)cc(OC)c1OC,n,n,n,1.0,n,n
O=C(Nc1cccc(-c2cnc3ccccc3n2)c1)c1ccco1,n,n,n,n,n,n
CN(C1CCCCC1)S(=O)(=O)c1ccc(S(=O)(=O)N2CCN(CCC#N)CC2)cc1,n,5.7,n,n,n,n
Cc1ccc2c(C(=O)CSc3ccccc3)c(C)[nH]c2c1,n,n,n,n,n,57.7
O=C(O)C1C2C=CC(C2)C1C(=O)NCc1ccco1 (configuration not stated),n,n,n,n,n,n
CCN(c1ccc(NC(=O)COC(=O)c2ccc3ccccc3n2)cc1)C(C)C,n,n,n,0.9,n,n
Cc1ccc(S(=O)(=O)Nc2ccncc2)c(C)c1N(C)S(=O)(=O)c1ccc(F)cc1,5.7,n,n,n,n,n
Cc1ccc2nc(SCC(=O)NCc3ccco3)[nH]c2c1,n,n,n,n,n,77
SMILES,hcDAF-12 act,DAX1 inh-1,hgDAF12 agonist,ssDAF12 agonist,DAX1 inh-2,AHR act
CC(=O)c1c(C)[nH]c(C(=O)Nc2ccc(F)c(F)c2F)c1C,n,n,n,n,n,62
CSC1=NC(=O)/C(=C/c2ccc(SC)cc2)S1,n,n,13,n,n,n
Cc1cc(O)c(-c2cc(O)c(C)cc2O)cc1O,n,n,n,n,n,52
Cc1ccc(NC(=O)CNCc2ccccc2OCC(=O)Nc2ccc(I)cc2)cc1,n,x,n,n,n,x
COc1cnc(-c2cccc(C(F)(F)F)c2)[nH]c1=O,n,n,n,n,n,n
C=CCn1c(C)cc(C(=O)CSc2nnc(C3CC3)n2C2CC2)c1C,n,n,n,n,4.2,n
O=[N+]([O-])c1ccc2nc(SCc3cn4cccnc4n3)[nH]c2c1,n,n,n,n,n,51
O=C(CC[C@H]1O[C@@H](n2cnc3c(NC(=O)c4ccccc4)ncnc32)[C@H](O)[C@@H]1O)NCc1cccs1,n,x,n,n,n,x
COc1ccc(C2CC(=O)c3c(O)cc(O)cc3O2)cc1O (configuration not stated),n,4.8,n,n,n,x
COc1ccccc1N/C=C(\C#N)c1nc2ccccc2[nH]1,n,n,n,1.2,n,70
